Measurements: PubChem BioAssay (NCI)
About 83,000 compounds went through this panel and 20% of them were active in at least one assay; those are over-represented in the sample as a whole.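 Testing used 96-well plates and a 48-hour single-concentration exposure. Example: -40 means 40% of the starting cells died.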 The source made the active and inactive calls. Rule for the calls: active = growth percent below 10; inactive = the rest.

Assays:
Assay in all cases: NCI-60 one-dose screen, 48 h (100 = growth as untreated, 0 = no growth, -100 = all killed)
Conditions in all cases: 10 µM unless noted
[1] = system: DU-145 prostate
[2] = system: K-562 leukemia
[3] = system: MALME-3M melanoma
[4] = system: MDA-MB-231 breast
[5] = system: RXF 393 renal
[6] = system: SF-268 CNS
[7] = system: SF-295 CNS
[8] = system: SF-539 CNS
[9] = system: UACC-257 melanoma
[10] = system: M14 melanoma
[11] = system: HCT-15 colon
[12] = system: HT29 colon
[13] = system: SNB-75 CNS
[14] = system: SNB-19 CNS
[15] = system: U251 CNS
[16] = system: PC-3 prostate
[17] = system: SK-MEL-5 melanoma
[18] = system: UACC-62 melanoma
[19] = system: LOX IMVI melanoma
[20] = system: SK-MEL-28 melanoma

Measured: growth

COc1ccc2cc1Oc1ccc(cc1)C[C@H]1c3c(cc4c(c3Oc3cc5c(cc3OC)CCN(C)[C@@H]5C2)OCO4)CCN1C
active: [2] -2.72% | [3] -46.1% | [4] -5.97% | [5] -18.7% | [8] -55.7% | [9] -78.4% | [10] -86.2% | [12] 4.38% | [17] -97% | [19] -41.7% | [20] -54.9%
inactive: [1] 59.6% | [6] 36.4% | [7] 58.1% | [11] 27% | [13] 71.4% | [14] 75.9% | [15] 26.8% | [16] 43.9% | [18] 34.4%

CCSc1nc2scc(C)c2c(=O)[nH]1
inactive: [1] 105% | [2] 99.9% | [3] 106% | [4] 104% | [5] 112% | [6] 100% | [7] 99.2% | [8] 99.2% | [9] 105% | [10] 107% | [11] 104% | [12] 105% | [13] 90.2% | [14] 96.5% | [15] 97.1% | [16] 98.7% | [17] 99.9% | [18] 94.1% | [19] 99.7% | [20] 105%

COC(=O)[C@]12CCC(C)(C)C[C@H]1[C@H]1/C(=N/OCCc3nn[nH]n3)C[C@@H]3[C@@]4(C)CC[C@H](OC(C)=O)C(C)(C)[C@@H]4CC[C@@]3(C)[C@]1(C)CC2
inactive: [1] 53.8% | [2] 24.5% | [3] 40.4% | [4] 48.5% | [5] 70.1% | [6] 45.5% | [7] 25% | [8] 44.7% | [9] 16.5% | [10] 48.4% | [11] 33.3% | [12] 43.1% | [13] 43% | [14] 34% | [15] 36.3% | [16] 26.7% | [18] 13.2% | [19] 19.8% | [20] 41.9%
active: [17] -45%

N#Cc1c(-c2ccccc2)cc(-c2ccccc2)n(CCCC(=O)Nc2ccccc2N)c1=O
inactive: [1] 87.4% | [2] 20.2% | [3] 47.4% | [4] 69.9% | [5] 55.8% | [6] 59.5% | [7] 35.1% | [8] 52.5% | [9] 78.2% | [10] 39.8% | [11] 28.1% | [12] 49.5% | [14] 62.2% | [15] 56.7% | [16] 67.4% | [17] 48.4% | [18] 34.2% | [19] 48% | [20] 65.9%
active: [13] -9.01%

COC(=O)CC[C@H](C)[C@H]1CC[C@H]2[C@@H]3CC[C@@H]4CC5(CC[C@]4(C)[C@H]3CC(=O)[C@]12C)Nc1ccccc1NC5=NC(C)(C)C (stereo not given in full)
inactive: [1] 90.2% | [2] 42.2% | [3] 109% | [4] 86.7% | [5] 84.7% | [6] 84.1% | [7] 84% | [8] 90.8% | [9] 77.2% | [10] 84.9% | [11] 51.4% | [12] 69.8% | [13] 71.1% | [14] 81.5% | [15] 48.3% | [16] 56.5% | [17] 77.5% | [18] 57.9% | [19] 47.4% | [20] 89.2%

CN(C)CCNC(=O)c1ccc(-c2nc3ccc4[nH]ncc4c3c3c2C2CCC3C2)cc1 (stereo not given)
inactive: [1] 20.8% | [2] 20.7% | [3] 28.1% | [6] 16.8% | [7] 40.9% | [8] 18.5% | [9] 58.7% | [10] 31.3% | [11] 41.8% | [12] 34.4% | [14] 60.9% | [15] 44.8% | [16] 19.9% | [17] 16.4% | [18] 31.3% | [19] 26.2% | [20] 46.6%
active: [4] 2.4% | [5] -30.9% | [13] -12.4%

CCCC/C(CC)=N\NS(=O)(=O)c1ccc([N+](=O)[O-])cc1
inactive: [1] 97.2% | [2] 95% | [3] 101% | [4] 96.2% | [5] 110% | [6] 100% | [7] 108% | [8] 101% | [9] 88.7% | [10] 101% | [11] 107% | [12] 106% | [13] 90.4% | [14] 95.2% | [15] 88.6% | [16] 84.5% | [17] 98.2% | [18] 98.5% | [19] 94.2% | [20] 108%

CC(O)(c1ccccc1)C(c1ccccc1)C1CCCCN1 (stereo not given)
inactive: [1] 103% | [2] 95.6% | [3] 97.5% | [4] 93.9% | [5] 106% | [6] 99.6% | [7] 99.8% | [8] 96.5% | [9] 96.2% | [10] 92.3% | [11] 96.6% | [12] 99.3% | [13] 100% | [14] 99.5% | [15] 100% | [16] 105% | [17] 103% | [18] 95.8% | [19] 96.8% | [20] 109%

O=C1NC(=O)C(Cc2ccc(OCc3ccc(-c4ccc(Cl)cc4Cl)cc3)cc2)S1 (stereo not given)
active: [17] -28.4%
inactive: [1] 78.9% | [2] 23.5% | [3] 49.9% | [4] 71% | [5] 76.1% | [6] 51.8% | [7] 45% | [8] 56.2% | [9] 55.7% | [10] 47.5% | [11] 39.5% | [12] 86.3% | [13] 59.1% | [14] 73.8% | [15] 57.6% | [16] 32.2% | [18] 41.9% | [19] 37.1% | [20] 65.3%

CCOC(=O)[C@@H]1CSC(CC)=C(C(=O)O)N1
inactive: [1] 118% | [3] 104% | [4] 105% | [5] 109% | [6] 116% | [7] 111% | [8] 93.4% | [9] 89.1% | [10] 98.6% | [11] 104% | [12] 111% | [13] 115% | [14] 100% | [15] 94.6% | [17] 103% | [18] 94.4% | [19] 104% | [20] 101%
active: [2] 8.66% | [16] -9.62%

Cn1c(=O)c2nc(/C=C/c3ccccc3)c(=O)[nH]c2n(C)c1=S
inactive: [1] 113% | [2] 105% | [3] 105% | [4] 105% | [5] 118% | [6] 105% | [7] 99.8% | [8] 104% | [9] 112% | [10] 103% | [11] 102% | [12] 109% | [13] 105% | [14] 105% | [15] 108% | [16] 102% | [17] 102% | [18] 92.4% | [19] 101% | [20] 111%

O=C1/C(=C/c2ccccc2O)CC/C1=C\c1ccccc1O
active: [2] 7.41% | [16] 8.94%
inactive: [1] 46.1% | [3] 80.4% | [4] 44.3% | [5] 67.5% | [6] 71.3% | [7] 98.6% | [8] 82.3% | [9] 86.3% | [10] 61.3% | [11] 35.1% | [12] 99.6% | [13] 77.2% | [14] 31.3% | [15] 69.1% | [17] 77.9% | [18] 36.6% | [19] 45.9% | [20] 96.8%

NC(=O)c1c(NC(=O)c2ccc3ccccc3c2)sc2c1CCC(=O)C2
inactive: [1] 94.4% | [2] 14.6% | [3] 91.1% | [4] 67.5% | [5] 60.7% | [6] 31.4% | [7] 93.4% | [8] 25.4% | [9] 91.6% | [10] 37.4% | [11] 42.1% | [12] 55.2% | [13] 40.3% | [14] 46.3% | [15] 22.9% | [16] 16.6% | [17] 99.7% | [18] 42% | [19] 37.5% | [20] 97.1%

CN(C)CC1CCC(CN(C)C)C1=O (stereo not given)
active: [2] 4.34%
inactive: [1] 115% | [3] 115% | [4] 117% | [5] 123% | [6] 108% | [7] 133% | [8] 109% | [9] 109% | [10] 108% | [11] 105% | [12] 103% | [13] 102% | [14] 102% | [15] 102% | [16] 96.7% | [17] 108% | [18] 102% | [19] 106% | [20] 112%

CCC(=O)Oc1ccc(-c2ccccc2)cc1Br
inactive: [1] 107% | [2] 107% | [3] 109% | [4] 103% | [5] 106% | [6] 103% | [7] 104% | [8] 106% | [9] 106% | [10] 102% | [11] 105% | [12] 101% | [13] 95.1% | [14] 112% | [15] 103% | [16] 95.4% | [17] 98.3% | [18] 109% | [19] 107% | [20] 110%

C=C1C(=O)O[C@H]2[C@H]1CC/C(COC(=O)C(=O)c1cn(C)c3ccc(Cl)cc13)=C\CC[C@@]1(C)O[C@@H]21
active: [1] -96% | [2] 3.09% | [3] -65.6% | [4] -68.7% | [5] -97% | [6] -65.1% | [7] -65.4% | [8] -70.9% | [9] -84.1% | [10] -77.3% | [11] -62.8% | [12] -71.3% | [13] -98.3% | [14] -75% | [15] -95.3% | [16] -70.5% | [17] -100% | [18] -82.5% | [19] -84.5% | [20] -64.6%
